Source: PubChem BioAssay (NCATS)
Inconclusive results are not listed. Calls of active or inactive are those of the source. Unless noted, calls come from the whole dose curve; as a rule, active = well fitted curve in either direction with a large enough effect (not every such curve was filed as active); inconclusive = small, poorly fitted or top-dose-only effect, or another doubt; inactive = flat fitted curve, though single readings scatter.

Key:
[1] = molecular target: Lysosomal acid glucosylceramidase (Homo sapiens) (UniProt P04062); assay: Glucocerebrosidase-p2 (AID 348; in the data active = potency below about 10 µM; note: potency is the fitted concentration of half-maximal effect); details: purified GBA, blue fluorogenic substrate, 40 min
Sequence of Lysosomal acid glucosylceramidase (Homo sapiens) (P04062 whole entry, looked up): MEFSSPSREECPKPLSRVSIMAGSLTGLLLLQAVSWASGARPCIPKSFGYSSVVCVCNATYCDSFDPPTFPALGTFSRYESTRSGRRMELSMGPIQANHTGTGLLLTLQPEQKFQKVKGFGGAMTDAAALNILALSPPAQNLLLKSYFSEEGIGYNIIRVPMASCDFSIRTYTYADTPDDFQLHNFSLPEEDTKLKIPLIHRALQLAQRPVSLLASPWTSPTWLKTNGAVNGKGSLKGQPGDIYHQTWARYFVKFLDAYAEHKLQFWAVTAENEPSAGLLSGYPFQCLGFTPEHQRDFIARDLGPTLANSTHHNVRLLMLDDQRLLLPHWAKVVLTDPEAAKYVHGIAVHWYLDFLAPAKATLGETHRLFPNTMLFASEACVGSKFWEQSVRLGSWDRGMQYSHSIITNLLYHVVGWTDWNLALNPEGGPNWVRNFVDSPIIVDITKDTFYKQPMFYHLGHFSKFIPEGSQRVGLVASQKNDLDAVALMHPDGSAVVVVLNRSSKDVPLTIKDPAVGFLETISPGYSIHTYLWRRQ
In short: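 Compounds titrated from 0.6 nM upwards against 0.2 nM enzyme in pH 5.9 citric acid/KH2PO4, taurocholate, tween-20; blue fluorogenic substrate 80 uM, 40 min room temperature, stopped and read Ex 365/Em 440 for AC50.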

[2] = AP1 Signaling Pathway (AID 357); details: ME-180 AP-1-bla reporter, EGF-induced, beta-lactamase ratio, 5 h; at 7.69 µM (top of the series) unless noted; note: % is set by controls: 0 for no effect and ±100 for the full control effect
In short: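 AP-1-bla ME-180 cells with beta-lactamase reporter under AP-1 response element, stimulated with EC50 EGF; compounds titrated, 5 hours at 37 degrees Celsius. CCF4 read at 460/530 nm ratio; positive and negative modulators judged by AC50.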

[3] = molecular target: Cytochrome P450 1A2 (Homo sapiens) (UniProt P05177); assay: p450-cyp1a2 (AID 410; calls by dose curve; note: potency is the fitted concentration of half-maximal effect;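 for activity change, negative = inhibition: -100% = full effect of reference inhibitor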); details: recombinant CYP1A2, luciferin-ME demethylation, luminescence; series mostly up to 57 µM
Sequence of Cytochrome P450 1A2 (Homo sapiens) (P05177 whole entry, looked up): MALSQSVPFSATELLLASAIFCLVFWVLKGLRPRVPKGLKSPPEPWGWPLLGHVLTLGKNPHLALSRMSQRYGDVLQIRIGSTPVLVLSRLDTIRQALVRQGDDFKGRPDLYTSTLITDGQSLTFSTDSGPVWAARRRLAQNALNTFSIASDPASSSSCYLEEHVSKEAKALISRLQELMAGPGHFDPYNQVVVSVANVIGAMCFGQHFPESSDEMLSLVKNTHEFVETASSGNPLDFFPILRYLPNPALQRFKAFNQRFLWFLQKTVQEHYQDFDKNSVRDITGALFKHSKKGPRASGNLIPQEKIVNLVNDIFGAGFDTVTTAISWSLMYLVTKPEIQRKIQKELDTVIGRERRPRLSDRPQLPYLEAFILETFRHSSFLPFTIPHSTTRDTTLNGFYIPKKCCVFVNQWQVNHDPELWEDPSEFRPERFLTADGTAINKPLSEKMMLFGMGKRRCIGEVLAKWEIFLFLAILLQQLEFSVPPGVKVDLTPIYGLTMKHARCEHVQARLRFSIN
In short: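 Inhibition was calculated relative to 57 uM furafylline (full inhibition). The reaction used human CYP1A2 at 20nM with Luciferin-ME at its Km, 100uM, driven by an NADPH-regenerating system for 60 min at room temperature.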

[4] = NFAT Signaling Pathway (AID 444); details: Jurkat NFAT-bla M1, carbachol, beta-lactamase ratio, 5 h; at 7.69 µM (top of the series) unless noted;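 note: carbachol stimulus at about its EC50 of 1 µM final; % is set by controls: 0 for no effect and ±100 for the full control effect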
In short: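 Jurkat cells carrying an NFAT-driven β-lactamase reporter and co-transfected muscarinic M1 receptor were treated with compound plus carbachol (1 uM final, an EC50 level) for 5 h at 37 °C. CCF4 loading followed for 1 h at RT; 460/530 nm ratio gave %activity.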

[5] = Stat Signaling Pathway (AID 446); details: ME-180 SIE beta-lactamase reporter, IL-6 stimulated, 5 h; at 7.69 µM (top of the series) unless noted;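 note: ME-180 cervical cancer cells given 40 pM IL-6 alongside compound; SIE-controlled beta-lactamase reporter measured as 460/530 nm FRET emission ratio; % is set by controls: 0 for no effect and ±100 for the full control effect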
In short: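 Screening format detects activators and inhibitors alike: ME-180 SIE-bla cells stimulated at 40 pM IL-6 for 5 hrs with compound, then dual-emission beta-lactamase read at 405 nm excitation.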

[6] = molecular target: Glucocorticoid receptor (Homo sapiens) (UniProt P04150); assay: GR-EFC Redistribution (AID 451; calls by dose curve; note: potency is the fitted concentration of half-maximal effect); details: CHO-K1 GR-EFC translocation, beta-gal luminescence, 2 h
Sequence of Glucocorticoid receptor (Homo sapiens) (P04150 whole entry, looked up, the tested form may be a part): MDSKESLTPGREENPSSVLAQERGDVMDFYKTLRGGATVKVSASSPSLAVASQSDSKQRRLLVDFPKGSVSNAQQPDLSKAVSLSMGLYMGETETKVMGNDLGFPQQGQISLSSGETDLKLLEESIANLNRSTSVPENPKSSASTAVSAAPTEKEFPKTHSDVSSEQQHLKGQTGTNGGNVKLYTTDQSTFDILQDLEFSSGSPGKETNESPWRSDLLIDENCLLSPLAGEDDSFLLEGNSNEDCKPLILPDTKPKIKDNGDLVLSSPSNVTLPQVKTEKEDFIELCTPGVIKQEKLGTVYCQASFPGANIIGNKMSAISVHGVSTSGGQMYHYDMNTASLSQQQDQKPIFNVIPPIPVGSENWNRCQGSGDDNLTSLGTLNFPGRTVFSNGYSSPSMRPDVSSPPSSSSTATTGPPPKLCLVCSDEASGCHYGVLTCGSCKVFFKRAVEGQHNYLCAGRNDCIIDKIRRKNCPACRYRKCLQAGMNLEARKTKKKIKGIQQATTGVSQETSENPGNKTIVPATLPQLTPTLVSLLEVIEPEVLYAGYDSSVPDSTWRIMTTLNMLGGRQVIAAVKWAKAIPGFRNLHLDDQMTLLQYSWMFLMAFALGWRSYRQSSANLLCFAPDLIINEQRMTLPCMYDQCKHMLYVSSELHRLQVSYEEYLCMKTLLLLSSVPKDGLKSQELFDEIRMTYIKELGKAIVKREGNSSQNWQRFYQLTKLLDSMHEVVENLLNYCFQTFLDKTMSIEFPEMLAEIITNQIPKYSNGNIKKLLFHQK
In short: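 CHO-K1 cells stably expressing nuclear-localized β-gal enzyme acceptor and GR fused C-terminally to the enzyme donor fragment; ligand-driven nuclear translocation restores β-gal by complementation. Compounds titrated up to 46 uM final, 2 h at 37 °C; luminescence read.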

[7] = molecular target: 3',5'-cyclic-AMP phosphodiesterase 4B (Homo sapiens) (UniProt Q07343); assay: qHTS Assay for Inhibitors of PDE-IV (AID 607; active = well fitted activation curve with a large enough effect in the main read-out, with a control signal flat, not every such curve was filed as active; note: % of control where 0% means no effect); details: HEK293 ACTOne CNG channel cells, membrane potential fluorescence; series mostly up to 22.9 µM
Sequence of 3',5'-cyclic-AMP phosphodiesterase 4B (Homo sapiens) (Q07343 whole entry, looked up): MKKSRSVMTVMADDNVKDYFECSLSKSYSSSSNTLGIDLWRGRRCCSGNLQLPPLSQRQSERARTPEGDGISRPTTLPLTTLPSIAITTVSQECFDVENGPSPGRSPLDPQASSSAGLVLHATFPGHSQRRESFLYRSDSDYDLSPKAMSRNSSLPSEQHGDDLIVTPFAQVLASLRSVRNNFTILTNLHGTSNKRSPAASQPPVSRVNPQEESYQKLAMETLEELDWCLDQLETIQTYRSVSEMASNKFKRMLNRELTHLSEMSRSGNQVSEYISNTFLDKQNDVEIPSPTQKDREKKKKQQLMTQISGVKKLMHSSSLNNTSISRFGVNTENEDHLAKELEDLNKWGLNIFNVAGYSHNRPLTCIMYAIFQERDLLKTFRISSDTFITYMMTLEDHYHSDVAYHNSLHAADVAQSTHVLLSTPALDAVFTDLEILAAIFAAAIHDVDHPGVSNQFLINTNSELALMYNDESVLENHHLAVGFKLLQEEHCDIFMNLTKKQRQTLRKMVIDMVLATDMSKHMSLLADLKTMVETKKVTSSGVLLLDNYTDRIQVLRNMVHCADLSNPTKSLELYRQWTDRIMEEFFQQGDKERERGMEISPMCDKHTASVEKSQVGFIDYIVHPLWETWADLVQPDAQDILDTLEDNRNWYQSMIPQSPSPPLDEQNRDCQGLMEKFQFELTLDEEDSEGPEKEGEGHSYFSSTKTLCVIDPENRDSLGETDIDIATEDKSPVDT
In short: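 The readout is membrane depolarisation from a cAMP-sensing CNG channel, detected with a potential dye at ex 535/em 590. Cells were HEK293-derived (endogenous PDE-IV) at 1000 cells/well, titrated up to 22.9 uM final.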

[8] = molecular target: Cytochrome P450 3A4 (Homo sapiens) (UniProt P08684); assay: qHTS Assay for Inhibitors and Substrates of Cytochrome P450 3A4 (AID 884; active = well fitted curve in the direction sought with a large enough effect; an effect the other way counts as inactive or inconclusive; note: nearly all actives have a fitted effect of over 50% in size; note: potency is the fitted concentration of half-maximal effect); details: recombinant CYP3A4, Luciferin-PPXE luminescence; series mostly up to 57.1 µM
Sequence of Cytochrome P450 3A4 (Homo sapiens) (P08684 whole entry, looked up): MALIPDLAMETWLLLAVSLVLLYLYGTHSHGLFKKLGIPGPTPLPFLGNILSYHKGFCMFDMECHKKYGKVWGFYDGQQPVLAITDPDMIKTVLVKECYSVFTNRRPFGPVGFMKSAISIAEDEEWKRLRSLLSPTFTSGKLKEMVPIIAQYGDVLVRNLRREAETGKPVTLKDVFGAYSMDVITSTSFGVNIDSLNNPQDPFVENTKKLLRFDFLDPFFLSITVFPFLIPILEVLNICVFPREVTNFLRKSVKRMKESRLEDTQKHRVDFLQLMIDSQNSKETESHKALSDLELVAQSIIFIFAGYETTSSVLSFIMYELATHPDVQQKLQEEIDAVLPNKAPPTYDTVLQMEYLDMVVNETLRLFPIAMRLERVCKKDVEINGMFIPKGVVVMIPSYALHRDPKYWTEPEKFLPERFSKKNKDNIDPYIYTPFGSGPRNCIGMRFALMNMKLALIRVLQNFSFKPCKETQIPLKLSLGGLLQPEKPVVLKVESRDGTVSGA
In short: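 20 nM human CYP3A4 with 25 uM Luciferin-PPXE (at KM) in 200 mM KPO4, preincubated 10 min with compound; NADPH regeneration started a 60 min RT reaction. Luciferin detected by luminescence, normalized to 57 uM ketoconazole as full inhibition.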

[9] = molecular target: Cytochrome P450 3A4 (Homo sapiens) (UniProt P08684); assay: qHTS Assay for Activators of Cytochrome P450 3A4 (AID 885; active = well fitted curve in the direction sought with a large enough effect; an effect the other way counts as inactive or inconclusive; note: nearly all actives have a fitted effect of over 65% in size; note: potency is the fitted concentration of half-maximal effect); details: recombinant CYP3A4, Luciferin-PPXE luminescence, 60 min; series mostly up to 57.1 µM
In short: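 Steps: enzyme/substrate mix dispensed; compound added, 10 min RT; NADPH regeneration solution added, 60 min RT; luciferin detection buffer stops reaction; 20 min later luminescence measured.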

[10] = qHTS Assay for Lipid Storage Modulators (AID 1519; calls by dose curve); details: Drosophila S3 cells, BODIPY lipid droplet/cell ratio, laser cytometry, cells loaded with oleic acid; for activity change, negative = inhibition: at 57.5 µM (top of the series)
In short: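 Cells seeded at 5,000 per well were treated with compounds over a concentration series and loaded with oleic acid (400 uM, as added). Lipid droplet fluorescence (488 nm excitation, 500-530 nm channel) was read by laser-scanning cytometry and normalized to 20 uM Triacsin C.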

[11] = Primary qHTS for small molecule stabilizers of the endoplasmic reticulum resident proteome: Secreted ER Calcium Modulated Protein (SERCaMP) assay (AID 1508630; active = well fitted curve in the direction sought with a large enough effect; an effect the other way counts as inactive or inconclusive; note: % is set by controls: 0 for no effect and ±100 for the full control effect); details: SH-SY5Y GLuc-SERCaMP (Gaussia luciferase released on ER calcium loss) secretion, thapsigargin, luminescence; series mostly up to 38.4 µM
In short: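 GLuc-SERCaMP-expressing SH-SY5Y cells, pretreated 16 h with compound, are challenged with thapsigargin to empty ER calcium stores; after 4 h, coelenterazine is added directly to the medium and luminescence is imaged.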

[12] = molecular target: Glucocorticoid receptor (Homo sapiens) (UniProt P04150); assay: GR-GFP Redistribution (AID 450;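 active = compounds whose dose series gives a full or clear partial fitted curve of increased nuclear translocation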; note: potency is the fitted concentration of half-maximal effect); details: U2OS GR-GFP nuclear translocation, laser cytometry, 2 h
[13] = molecular target: Mitogen-activated protein kinase 10 (Mus musculus) (UniProt Q61831); assay: JNK3 AlphaScreen Assay (AID 530); details: JNK3 lysate, c-Jun phosphorylation; series mostly up to 57.1 µM
In short: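 JNK3 came from HepG2 lysates pre-activated with IL-1beta and TNF-alpha and phosphorylated biotinylated GST-cJun (1-79) at 10 uM ATP, pH 7.6, room temperature. Compounds were titrated. AlphaScreen signal used anti-phospho-cJun (Ser73) antibody.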

[14] = qHTS Assay for Identification of Small Molecule Agonists for Hypoxia Response Element Signaling Pathway (AID 914; active = well fitted activation curve with a large enough effect in the signal ratio, with a control signal flat, not every such curve was filed as active; the % refers to the signal ratio; note: potency is the fitted concentration of half-maximal effect); details: ME-180 (cervical carcinoma) HRE-bla reporter, beta-lactamase ratio, CoCl2, 17 h; activation: stronger effect = higher value
In short: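 In Opti-MEM containing 0.5% dialyzed FBS and 10 mM HEPES, ME-180 HRE-bla cells received a compound titration and EC50 CoCl2. They were incubated 17 hours, then CCF4-loaded 2.5 hours at room temperature before ratio reading.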

[15] = molecular target: Cytochrome P450 2D6 (Homo sapiens) (UniProt P10635); assay: qHTS Assay for Inhibitors and Substrates of Cytochrome P450 2D6 (AID 891; active = well fitted curve in the direction sought with a large enough effect; an effect the other way counts as inactive or inconclusive; note: potency is the fitted concentration of half-maximal effect; nearly all actives have a fitted effect of over 60% in size); details: recombinant CYP2D6, luciferin-ME EGE luminescence; series mostly up to 57.1 µM
Sequence of Cytochrome P450 2D6 (Homo sapiens) (P10635 whole entry, looked up): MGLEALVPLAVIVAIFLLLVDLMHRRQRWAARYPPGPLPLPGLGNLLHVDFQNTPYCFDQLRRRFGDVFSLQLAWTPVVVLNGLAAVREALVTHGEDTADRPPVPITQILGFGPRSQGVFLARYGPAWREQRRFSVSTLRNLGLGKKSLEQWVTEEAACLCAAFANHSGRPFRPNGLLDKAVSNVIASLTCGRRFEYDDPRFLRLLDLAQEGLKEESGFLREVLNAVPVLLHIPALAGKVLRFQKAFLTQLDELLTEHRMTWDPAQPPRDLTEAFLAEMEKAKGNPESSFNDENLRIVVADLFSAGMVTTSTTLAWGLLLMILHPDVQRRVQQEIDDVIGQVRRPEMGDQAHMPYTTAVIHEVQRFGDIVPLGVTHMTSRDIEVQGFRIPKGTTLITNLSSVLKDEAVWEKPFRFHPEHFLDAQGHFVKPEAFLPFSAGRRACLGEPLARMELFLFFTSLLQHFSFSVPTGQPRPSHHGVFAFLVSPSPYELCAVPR
In short: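 Human CYP2D6 (5 nM) with 30 uM Luciferin-ME EGE (at Km) in 100 mM KPO4, compound preincubated 10 min, then NADPH regeneration system for 60 min at room temperature. Luciferin read by luminescence; normalized to 1.43 uM quinidine.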

[16] = measured here: cell count channel max response
[17] = measured here: lipid channel max response

For Cn1cccc1C(=O)N1CCC2(CC1)CCN(c1ccccc1)CC2, the Potency [1] was > 11.4 µM (inactive), the activity change, negative = inhibition [2] was -11.3% (inactive) and the Potency [3] was 12.6 µM (active). The activity change, negative = inhibition [4] was 20.8% (inactive), the activity, negative = inhibition [5] was -1.51% (inactive) and the Potency [6] was > 46 µM (inactive). The Potency [7] was “inactive”, the Potency [8] was “inactive” and the Potency [9] was 15.8 µM (active). The activity change, negative = inhibition [10] was 5.03% (inactive), the max response [10, 16] was 9.38% and the max response [10, 17] was 16.6%. For the same compound, the Potency [11] was “inactive”.

For O=C(c1cnccn1)N1CCC[C@@]2(CCN(c3ccncc3)C2)C1, the Potency [1] was > 11.4 µM (inactive), the activity change, negative = inhibition [2] was -3.24% (inactive) and the Potency [3] was “inactive”. The activity change, negative = inhibition [4] was 1.53% (inactive), the activity, negative = inhibition [5] was 5.94% (inactive) and the Potency [6] was > 46 µM (inactive). For the same compound, the Potency [7] was “inactive”, the Potency [8] was 3.16 µM (active) and the Potency [9] was “inactive”. For the same compound, the activity change, negative = inhibition [10] was 3.16% (inactive), the max response [10, 16] was 6.74% and the max response [10, 17] was 12.1%. The Potency [11] was “inactive”.

In the case of O=c1c(-c2cc(F)cc(F)c2)nc2cnc(N3CCOCC3)nc2n1C1CC1, the Potency [1] is reported as > 11.4 µM (inactive), the activity change, negative = inhibition [2] is reported as 7.91% (inactive) and the Potency [3] is reported as 1 µM (active). The activity change, negative = inhibition [4] was 6.75% (inactive), the Potency [12] was > 9.22 µM (inactive) and the Potency [6] was > 46 µM (inactive). The outcome [13] was “inactive”, the Potency [14] was 1.58 µM (active) and the activity change, negative = inhibition [10] was 0.7% (inactive). For the same compound, the max response [10, 16] was 9.59%, the max response [10, 17] was 11.7% and the Potency [11] was “inactive”.

With N#Cc1cccc(NC(=O)N2CC[C@@]3(CCCNC3)C2)c1 the Potency [1] was > 11.4 µM (inactive), the activity change, negative = inhibition [2] was 9.42% (inactive) and the Potency [3] was “inactive”. For the same compound, the activity change, negative = inhibition [4] was 9.18% (inactive), the activity, negative = inhibition [5] was -4.17% (inactive) and the outcome [13] was “inactive”. For the same compound, the Potency [7] was “inactive”, the Potency [9] was “inactive” and the activity change, negative = inhibition [10] was 1.94% (inactive). The max response [10, 16] was -6.65%, the max response [10, 17] was -1.99% and the Potency [11] was “inactive”.

In the case of O=C(Oc1ccccc1)N1CCC2(CC1)CN(c1ccccc1)C2, the Potency [1] is reported as > 11.4 µM (inactive), the activity change, negative = inhibition [2] is reported as 3.75% (inactive) and the Potency [3] is reported as 15.8 µM (active). For the same compound, the activity change, negative = inhibition [4] was -1.1% (inactive), the activity, negative = inhibition [5] was -0.517% (inactive) and the Potency [6] was > 46 µM (inactive). For the same compound, the Potency [7] was “inactive”, the Potency [8] was “inactive” and the Potency [9] was 15.8 µM (active). The activity change, negative = inhibition [10] was 1.33% (inactive), the max response [10, 16] was -10.5% and the max response [10, 17] was -7.26%. The Potency [11] was “inactive”.

With CS(=O)(=O)N1CCC2(CC1)CN(Cc1nccs1)C2 the Potency [1] was > 11.4 µM (inactive), the activity change, negative = inhibition [2] was -7.04% (inactive) and the Potency [3] was 6.31 µM (active). For the same compound, the activity change, negative = inhibition [4] was 11.5% (inactive), the activity, negative = inhibition [5] was 6.32% (inactive) and the Potency [6] was > 46 µM (inactive). For the same compound, the Potency [7] was “inactive”, the activity change, negative = inhibition [10] was 3.27% (inactive) and the max response [10, 16] was 13.6%. The max response [10, 17] was 18.5% and the Potency [11] was “inactive”.

For COCC(=O)N1CCC[C@@]2(CCN(Cc3ccccc3)C2)C1, the Potency [1] was > 11.4 µM (inactive), the activity change, negative = inhibition [2] was -0.884% (inactive) and the Potency [3] was “inactive”. The activity change, negative = inhibition [4] was 19.9% (inactive), the activity, negative = inhibition [5] was 7.86% (inactive) and the outcome [13] was “inactive”. The Potency [7] was “inactive”, the Potency [9] was “inactive” and the Potency [15] was 6.31 µM (active). For the same compound, the activity change, negative = inhibition [10] was 4% (inactive), the max response [10, 16] was 6.62% and the max response [10, 17] was 13.4%. The Potency [11] was “inactive”.
